Measured values as given in PubChem BioAssay.
Inconclusive results are not listed. Active and inactive are the calls of the source. Cut-off read from the data, not from the text of the source, unless noted: active = response above about 15%; inactive = the rest.

Columns and labels:
[1] = rapamycin-like changes in RPL19A-GFP expression – cell-based, S. cerevisiae, multiplex flow cytometry, primary screen (AID 1862; in the data active = percent of DMSO control GFP below about 86%;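 note: lower values mimic rapamycin by blocking the RPL19A rise seen in DMSO cells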); conditions: S. cerevisiae RPL19A-GFP strain, flow cytometry fluorescence, 3 h; at 10 µM; stronger effect = lower value
[2] = TOR pathway GLN3 branch reporter MEP2-GFP changes – S. cerevisiae, multiplex flow cytometry, primary screen (AID 1867;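 active = GFP response, as percent of the DMSO control, above the screen-wide mean plus 3 SD, about 139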;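 note: median GFP channel fluorescence of barcode-gated MEP2-GFP cells measured by flow cytometry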); conditions: S. cerevisiae MEP2-GFP strain, 3 h, at 10 µM, stronger effect = higher value, 100% means same as DMSO wells
[3] = TOR pathway RTG branch CIT2 reporter changes – S. cerevisiae, GFP fusion, multiplex flow cytometry, primary screen (AID 1870;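 active = percent response above a set limit, the screen-wide mean plus 3 SD, cut at about 130% in these data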;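 note: barcoded CIT2-GFP strain pooled with four other GFP strains with rapamycin as positive control; median GFP fluorescence per well over plate mean of DMSO wells so 100% = DMSO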); conditions: S. cerevisiae CIT2-GFP expression, 3 h, at 10 µM, stronger effect = higher value
[4] = TOR pathway LAP4-GFP level changes – S. cerevisiae, multiplex flow cytometry, primary screen (AID 1873;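 active = GFP signal, as percent of the solvent control, above the screen mean plus 3 SD, about 149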); conditions: S. cerevisiae LAP4-GFP expression, 3 h, at 10 µM, stronger effect = higher value
[5] = yeast AGP1-GFP level changes, GLN3 branch – cell-based, multiplex flow cytometry, S. cerevisiae, primary screen (AID 1887;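 active = GFP signal above the screen-wide mean plus 3 SD, that is over about 124.5% of the solvent control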;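 note: AGP1-GFP fusion strain of S. cerevisiae within a five-strain barcoded multiplex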); conditions: 3 h, at 10 µM, stronger effect = higher value
[6] = reduced mouse 2C T cell binding to pMHC/ICAM-1 vesicles – MLPCN validation set, flow cytometry, LFA-1/ICAM-1 modulator project, pilot screen (AID 2523;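 active = response below a set limit, under 55% cells CD8-positive and vesicle-bound, and CD8 cells' 90th-percentile brightness under 279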;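 for vesicle binding response: mean PE anti-B7-1 fluorescence of CD8+ cells relative to row control; 100% = QL9-loaded vesicles with DMSO vehicle in the same plate row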); conditions: 2C mouse CD8+ T cells, at 7 µM, stronger effect = lower value; double positive events: measured here: CD8+/vesicle+ event percentage
[7] = target: Integrin beta-1 (Homo sapiens) + Integrin alpha-4 (Homo sapiens) (UniProt P13612+P05556); assay: alpha4beta1 integrin LIBS antibody binding reduction – U937 cells, HUTS-21 mAb, flow cytometry, validation set, VLA-4 allosteric modulator project, pilot screen (AID 2674;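 active = inhibition above 50%, about 3 SD of the validation set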;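 note: antibody binding induced by the VLA-4 ligand LDV present at three times its Kd; 0% = LDV ligand with antibody and no compound and 100% = antibody without LDV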); conditions: HUTS-21 LIBS mAb binding, at 6.7 µM, stronger effect = higher value, binding induced by LDV ligand
[8] = calorie-restriction mimetic ROS inhibitors, yeast – validation compound set, pilot screen (AID 2706;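 active = superoxide response below 65% of plate, a cut near 3 SD across the whole screen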;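 note: yeast exposed to compound for one week at 30 degrees C before staining; 100% = mean of all compound wells on the same plate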); conditions: S. cerevisiae aging, superoxide DHE fluorescence; at 10 µM; stronger effect = lower value
[9] = target: Beta-adrenergic receptor kinase 1 (Homo sapiens) (UniProt P25098); assay: GRK2 binders displacing RNA aptamer, biochemical, validation, human GRK2, bead flow cytometry (AID 488806;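 active = aptamer binding inhibition above 30%, about 3 SD of noise from non-fluorescent compounds; inactive = inhibition at or below 30%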); conditions: bead-bound GRK2, FAM-aptamer displacement, at 10 µM, stronger effect = higher value
[10] = target: Beta-2 adrenergic receptor (Homo sapiens) (UniProt P07550); assay: agonist-induced loss of surface beta2AR – cell-based, FAP fluorogen, flow cytometry, validation set, pilot screen (AID 504459;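 active = percent response above 42, roughly 3 SD of non-fluorescent test compounds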;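 note: agonist-driven loss of surface beta2AR via internalization measured by FAP dye flow cytometry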); conditions: Am2.2-beta2AR cells, at 10 µM, stronger effect = higher value
[11] = target: AP-2 complex subunit beta (Homo sapiens) (UniProt P63010); assay: beta-arrestin/AP2 interaction blockers – biochemical, validation set, GST-AP2 beads, flow cytometry, pilot screen (AID 504541;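 active = inhibition above 54%, about 3 SD of non-fluorescent compounds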;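 note: AP2 carries R879A mutation and is captured from E. coli lysate; bead-bound FITC arrestin peptide fluorescence measuring arrestin peptide binding to AP2; 0% = DMSO wells and 100% = excess unlabeled arrestin peptide control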); conditions: FITC arrestin peptide, at 10 µM, stronger effect = higher value, AP2 beta2 appendage fragment, R879A mutant
[12] = cytosolic pH regulators acting via V-ATPase – S. cerevisiae, pHLuorin, HTS validation (AID 504600); conditions: V-ATPase proton transport, at 10 µM, stronger effect = higher value;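 note: plate controls were DMSO for no effect and reference compound for full effect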
[13] = tested on: anti-desmoglein-3 scFv antibody binding to human DSG3; assay: blockers of pathogenic pemphigus antibody–desmoglein-3 binding – biochemical, validation compound set, bead-based, flow cytometry, pilot screen (AID 588368;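 active = binding below the plate cutoff, the plate median minus 3 SD, with a reading above zero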;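 note: signal is the median channel fluorescence of bead-bound GFP antibody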); conditions: Protein G beads, DSG3-Fc, scFv-GFP binding, at 10 µM, stronger effect = lower value
[14] = Nile Red efflux blockade in pump-expressing yeast – validation compound set, multiplex, phenotypic, pilot screen (AID 588506;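 active = efflux inhibition above 0.42, the validation set average plus 4 SD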;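 note: Nile Red retained in cells so higher fluorescence means more efflux inhibition; 0 = negative control wells and 1 = enniatin B 25 µM full block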); conditions: S. cerevisiae pump-expressing triplex, Nile Red efflux flow cytometry; at 10 µM; stronger effect = higher value; the pumps come from Candida albicans
[15] = target: ATP-binding cassette sub-family B member 6 (Homo sapiens) (UniProt Q9NP58); assay: blockers of ABCB6-driven porphyrin uptake – K562-ABCB6 cells, flow cytometry, validation set, pilot screen (AID 588550;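 active = inhibition above the screen-wide mean plus 3 SD, about 51%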;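 note: 0% = DMSO wells and 100% = benzethonium chloride 70 µM positive control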); conditions: K562-ABCB6 porphyrin accumulation, 1 h, at 10 µM, stronger effect = higher value
[16] = AML differentiation inducers, ER-HoxA9 marrow cells – cell-based, GFP/MAC1 double positive, flow cytometry, validation set, primary screen (AID 588685;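 active = differentiation response of at least 50%, scaled between solvent and reference control, from cells with both markers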;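 note: compound exposure lasts four days before antibody staining and flow analysis; 0% = DMSO wells and 100% = 5 µM fulvestrant positive control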); conditions: stronger effect = higher value, normalized: vehicle 0, fulvestrant 100

AP-2 complex subunit beta (Homo sapiens), sequence (P63010 whole entry, looked up, the tested form may be a part, one chain of several): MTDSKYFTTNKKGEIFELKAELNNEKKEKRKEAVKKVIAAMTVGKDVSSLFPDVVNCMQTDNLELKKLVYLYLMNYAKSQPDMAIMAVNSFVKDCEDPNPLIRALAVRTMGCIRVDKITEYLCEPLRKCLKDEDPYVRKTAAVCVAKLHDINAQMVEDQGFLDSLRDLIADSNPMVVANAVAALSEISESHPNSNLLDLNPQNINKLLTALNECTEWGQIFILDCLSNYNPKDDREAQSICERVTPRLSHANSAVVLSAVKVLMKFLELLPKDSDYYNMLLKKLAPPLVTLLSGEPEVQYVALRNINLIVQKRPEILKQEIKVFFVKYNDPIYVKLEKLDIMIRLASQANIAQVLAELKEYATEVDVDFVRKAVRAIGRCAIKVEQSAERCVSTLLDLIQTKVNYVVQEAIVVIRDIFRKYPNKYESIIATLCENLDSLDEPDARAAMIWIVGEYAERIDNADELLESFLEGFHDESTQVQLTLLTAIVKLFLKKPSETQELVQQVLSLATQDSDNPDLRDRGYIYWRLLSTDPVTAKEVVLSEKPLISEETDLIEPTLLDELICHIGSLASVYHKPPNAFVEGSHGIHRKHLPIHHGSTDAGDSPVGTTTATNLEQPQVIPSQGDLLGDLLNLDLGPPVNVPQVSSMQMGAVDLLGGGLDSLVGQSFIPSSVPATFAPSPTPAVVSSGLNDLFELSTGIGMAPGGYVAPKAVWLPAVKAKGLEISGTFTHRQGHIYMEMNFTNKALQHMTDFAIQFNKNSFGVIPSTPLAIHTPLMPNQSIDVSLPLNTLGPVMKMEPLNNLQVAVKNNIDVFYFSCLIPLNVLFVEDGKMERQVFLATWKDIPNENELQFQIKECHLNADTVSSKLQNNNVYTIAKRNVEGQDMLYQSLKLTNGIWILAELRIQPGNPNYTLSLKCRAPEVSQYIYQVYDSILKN
Beta-adrenergic receptor kinase 1 (Homo sapiens), sequence (P25098 whole entry, looked up): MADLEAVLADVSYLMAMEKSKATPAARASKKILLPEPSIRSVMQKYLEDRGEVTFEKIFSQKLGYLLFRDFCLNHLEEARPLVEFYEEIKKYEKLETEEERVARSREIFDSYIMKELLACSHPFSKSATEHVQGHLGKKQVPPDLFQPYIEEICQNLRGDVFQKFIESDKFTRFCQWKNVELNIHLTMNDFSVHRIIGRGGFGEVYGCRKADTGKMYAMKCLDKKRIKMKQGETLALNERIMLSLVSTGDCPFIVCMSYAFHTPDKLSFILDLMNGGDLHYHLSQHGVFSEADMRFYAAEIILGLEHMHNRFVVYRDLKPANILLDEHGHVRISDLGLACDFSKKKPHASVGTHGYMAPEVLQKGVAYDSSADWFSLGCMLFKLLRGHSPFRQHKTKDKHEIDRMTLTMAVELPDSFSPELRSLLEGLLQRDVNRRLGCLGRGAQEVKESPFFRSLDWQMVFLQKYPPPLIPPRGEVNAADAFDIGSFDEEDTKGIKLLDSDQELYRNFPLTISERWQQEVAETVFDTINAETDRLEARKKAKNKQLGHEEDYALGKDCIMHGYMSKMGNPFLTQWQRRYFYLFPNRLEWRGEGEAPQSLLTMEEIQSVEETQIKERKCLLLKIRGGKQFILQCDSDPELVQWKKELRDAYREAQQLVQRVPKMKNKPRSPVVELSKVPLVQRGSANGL
Beta-2 adrenergic receptor (Homo sapiens), sequence (P07550 whole entry, looked up): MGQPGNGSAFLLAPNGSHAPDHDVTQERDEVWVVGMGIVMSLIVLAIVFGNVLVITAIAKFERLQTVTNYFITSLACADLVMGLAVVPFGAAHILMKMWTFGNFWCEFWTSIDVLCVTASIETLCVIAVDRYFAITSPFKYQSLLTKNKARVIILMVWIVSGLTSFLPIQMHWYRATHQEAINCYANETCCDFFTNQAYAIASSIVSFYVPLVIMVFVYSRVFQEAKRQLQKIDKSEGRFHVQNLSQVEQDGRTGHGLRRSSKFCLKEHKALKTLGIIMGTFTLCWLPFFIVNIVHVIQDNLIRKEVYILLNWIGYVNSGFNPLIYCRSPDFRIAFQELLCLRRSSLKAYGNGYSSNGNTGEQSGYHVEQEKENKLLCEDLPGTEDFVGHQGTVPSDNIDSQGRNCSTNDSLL
ATP-binding cassette sub-family B member 6 (Homo sapiens), sequence (Q9NP58 whole entry, looked up): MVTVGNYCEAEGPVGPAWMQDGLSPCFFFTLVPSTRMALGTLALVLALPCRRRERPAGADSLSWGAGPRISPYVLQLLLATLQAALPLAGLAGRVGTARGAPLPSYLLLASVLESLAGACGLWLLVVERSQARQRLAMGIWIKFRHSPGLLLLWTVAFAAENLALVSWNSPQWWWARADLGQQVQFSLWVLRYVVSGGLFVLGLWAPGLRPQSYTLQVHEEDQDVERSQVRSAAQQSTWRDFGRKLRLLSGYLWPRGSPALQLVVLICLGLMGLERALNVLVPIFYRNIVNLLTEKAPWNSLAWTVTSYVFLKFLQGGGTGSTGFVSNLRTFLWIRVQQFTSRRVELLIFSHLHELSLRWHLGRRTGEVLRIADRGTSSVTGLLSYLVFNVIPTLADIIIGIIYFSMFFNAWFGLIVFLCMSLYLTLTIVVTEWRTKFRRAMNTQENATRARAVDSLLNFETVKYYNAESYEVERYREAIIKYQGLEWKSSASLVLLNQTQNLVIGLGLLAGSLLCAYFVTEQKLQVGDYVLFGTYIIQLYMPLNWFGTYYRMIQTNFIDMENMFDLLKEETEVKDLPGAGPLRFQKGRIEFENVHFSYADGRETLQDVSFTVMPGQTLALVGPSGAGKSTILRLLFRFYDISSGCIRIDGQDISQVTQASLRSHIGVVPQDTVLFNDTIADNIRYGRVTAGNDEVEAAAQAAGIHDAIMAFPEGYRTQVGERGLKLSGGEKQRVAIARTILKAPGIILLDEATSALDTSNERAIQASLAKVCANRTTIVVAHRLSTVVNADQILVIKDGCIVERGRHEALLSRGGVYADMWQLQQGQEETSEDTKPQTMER
Integrin beta-1 (Homo sapiens) + Integrin alpha-4 (Homo sapiens), sequence (P05556 whole entry, looked up): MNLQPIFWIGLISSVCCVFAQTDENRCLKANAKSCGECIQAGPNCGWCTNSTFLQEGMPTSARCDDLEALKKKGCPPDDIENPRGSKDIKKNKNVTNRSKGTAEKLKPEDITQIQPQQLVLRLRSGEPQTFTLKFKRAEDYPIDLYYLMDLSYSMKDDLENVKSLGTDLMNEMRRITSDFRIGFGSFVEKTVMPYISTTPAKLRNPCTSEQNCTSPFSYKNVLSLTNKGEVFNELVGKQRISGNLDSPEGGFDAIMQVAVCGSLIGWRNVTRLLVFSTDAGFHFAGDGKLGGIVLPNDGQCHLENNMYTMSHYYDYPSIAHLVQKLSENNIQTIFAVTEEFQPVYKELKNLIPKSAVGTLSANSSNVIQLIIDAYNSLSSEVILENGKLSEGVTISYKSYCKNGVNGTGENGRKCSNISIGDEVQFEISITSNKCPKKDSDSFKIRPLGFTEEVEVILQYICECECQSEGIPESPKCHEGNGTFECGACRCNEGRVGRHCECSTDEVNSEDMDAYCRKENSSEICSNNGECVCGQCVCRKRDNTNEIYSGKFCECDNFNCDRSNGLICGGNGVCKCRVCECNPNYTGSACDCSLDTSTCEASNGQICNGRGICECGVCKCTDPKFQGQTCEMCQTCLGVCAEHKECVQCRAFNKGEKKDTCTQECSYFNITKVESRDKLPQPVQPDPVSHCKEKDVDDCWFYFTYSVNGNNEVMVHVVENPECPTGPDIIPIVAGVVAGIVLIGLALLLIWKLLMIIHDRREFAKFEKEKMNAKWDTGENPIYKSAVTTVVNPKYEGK
Integrin beta-1 (Homo sapiens) + Integrin alpha-4 (Homo sapiens), sequence (P13612 whole entry, looked up): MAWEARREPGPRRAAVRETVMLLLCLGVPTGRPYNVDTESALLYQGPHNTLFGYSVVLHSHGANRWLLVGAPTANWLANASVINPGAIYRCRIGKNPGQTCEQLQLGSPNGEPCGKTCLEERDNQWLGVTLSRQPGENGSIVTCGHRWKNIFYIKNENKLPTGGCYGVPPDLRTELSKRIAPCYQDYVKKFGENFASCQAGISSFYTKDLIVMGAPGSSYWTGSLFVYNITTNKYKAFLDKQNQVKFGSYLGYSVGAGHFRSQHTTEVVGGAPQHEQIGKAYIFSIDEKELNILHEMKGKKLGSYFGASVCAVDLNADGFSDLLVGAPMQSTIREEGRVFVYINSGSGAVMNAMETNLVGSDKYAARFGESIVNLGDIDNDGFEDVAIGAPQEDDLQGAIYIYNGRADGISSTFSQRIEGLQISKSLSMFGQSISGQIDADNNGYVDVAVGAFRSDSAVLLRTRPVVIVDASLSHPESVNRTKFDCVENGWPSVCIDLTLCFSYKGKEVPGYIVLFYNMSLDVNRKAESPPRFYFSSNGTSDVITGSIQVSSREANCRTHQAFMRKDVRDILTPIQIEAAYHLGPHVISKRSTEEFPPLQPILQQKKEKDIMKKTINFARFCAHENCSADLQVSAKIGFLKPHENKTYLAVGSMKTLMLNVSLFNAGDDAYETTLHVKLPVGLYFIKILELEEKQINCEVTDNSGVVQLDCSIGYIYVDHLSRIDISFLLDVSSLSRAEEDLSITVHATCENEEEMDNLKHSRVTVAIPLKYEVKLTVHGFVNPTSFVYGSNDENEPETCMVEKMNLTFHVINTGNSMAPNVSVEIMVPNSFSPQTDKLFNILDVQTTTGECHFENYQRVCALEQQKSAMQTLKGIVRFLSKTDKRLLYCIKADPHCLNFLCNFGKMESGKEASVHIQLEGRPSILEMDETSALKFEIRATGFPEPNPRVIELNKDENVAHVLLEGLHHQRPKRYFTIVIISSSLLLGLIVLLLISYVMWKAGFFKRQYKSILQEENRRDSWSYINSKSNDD

Compound | percent of DMSO control GFP [1] | GFP response vs DMSO [2] | percent response of DMSO control [3] | GFP response vs DMSO [4] | GFP response, % of DMSO [5] | double positive events [6] | vesicle binding response [6] | inhibition [7] | superoxide response (% of plate) [8] | aptamer binding inhibition [9] | response [10] | inhibition [11] | response [12] | binding (% of control) [13] | efflux inhibition (fraction of control) [14] | inhibition [15] | differentiation response [16]
C=C(C)C(=O)Nc1ccc(NC(C)C)cc1 | 104% (inactive) | 104% (inactive) | 97.6% (inactive) | 106% (inactive) | 101% (inactive) | 66% | 170% (inactive) | 9.63% (inactive) | 96.6% (inactive) | 4% (inactive) | 0.61% (inactive) | 19.3% (inactive) | -7.05% (inactive) | 95.1% (inactive) | -0.09 (inactive) | 0% (inactive) | -8.96% (inactive)
COc1ccc(C(=O)c2oc3ccc(Br)cc3c2NC(C)=O)cc1 | 90.9% (inactive) | 122% (inactive) | 112% (inactive) | 82% (inactive) | 97.5% (inactive) | 61.7% | 140% (inactive) | 4.52% (inactive) | 104% (inactive) | 1% (inactive) | -11.6% (inactive) | 3.03% (inactive) | 3.34% (inactive) | 96.9% (inactive) | -0.02 (inactive) | 8% (inactive) | -0.82% (inactive)
CSc1ccc(CN2CCN(CCC(C)C)C(CCO)C2)cc1 (stereo not drawn) | 101% (inactive) | 106% (inactive) | 109% (inactive) | 117% (inactive) | 131% (active) | 61.2% | 199% (inactive) | 4.84% (inactive) | 91.4% (inactive) | -1% (inactive) | -11.6% (inactive) | -9.19% (inactive) | 2.63% (inactive) | 102% (inactive) | -0.09 (inactive) | 0% (inactive) | -5.97% (inactive)
O=C(CS(=O)(=O)Cc1ccccc1)NCc1ccc2c(c1)OCO2 | 88% (inactive) | 123% (inactive) | 88.6% (inactive) | 81.4% (inactive) | 95.2% (inactive) | 63.3% | 123% (inactive) | -3.24% (inactive) | 92% (inactive) | 1% (inactive) | -3.4% (inactive) | -1.72% (inactive) | -0.1% (inactive) | 104% (inactive) | -0.24 (inactive) | -87% (inactive) | 5.73% (inactive)
COc1cccc2c(=O)c(C/C=C(/C)Cl)c(C)[nH]c12 | 107% (inactive) | 103% (inactive) | 101% (inactive) | 131% (inactive) | 108% (inactive) | 65.6% | 6720% (inactive) | 6.4% (inactive) | 107% (inactive) | 3% (inactive) | 3.25% (inactive) | -8.34% (inactive) | 3.49% (inactive) | 95.7% (inactive) | 0.01 (inactive) | 3% (inactive) | -16.8% (inactive)
N=c1c[n+](N2CCOCC2)[n-]o1 | 102% (inactive) | 106% (inactive) | 112% (inactive) | 89.4% (inactive) | 96.2% (inactive) | 65% | 236% (inactive) | 13% (inactive) | 92.1% (inactive) | 3% (inactive) | -6.36% (inactive) | 3.46% (inactive) | -0.08% (inactive) | 95.1% (inactive) | -0.07 (inactive) | 9% (inactive) | 7.09% (inactive)
COc1cccc2cc(-c3ccccc3)c(=O)oc12 | 105% (inactive) | 106% (inactive) | 101% (inactive) | 140% (inactive) | 106% (inactive) | 61.4% | 134% (inactive) | -1.97% (inactive) | 88.6% (inactive) | 3% (inactive) | -27.6% (inactive) | 10.1% (inactive) | 34.3% (active) | 102% (inactive) | 0.29 (inactive) | 2% (inactive) | -1.05% (inactive)
CC1(C)C(C=C(Cl)Cl)C1C(=O)N1CCN(Cc2ccccc2)CC1 (stereo not drawn) | 103% (inactive) | 99.3% (inactive) | 104% (inactive) | 89.4% (inactive) | 103% (inactive) | 66.3% | 329% (inactive) | -6.68% (inactive) | 102% (inactive) | 3% (inactive) | -1.88% (inactive) | 5.16% (inactive) | -5.4% (inactive) | 93.5% (inactive) | -0.01 (inactive) | 13% (inactive) | -9.53% (inactive)
Clc1ccc(CCNc2ncnc3nc[nH]c23)cc1 | 97.4% (inactive) | 108% (inactive) | 92% (inactive) | 105% (inactive) | 99.7% (inactive) | 60.8% | 127% (inactive) | 0.94% (inactive) | 108% (inactive) | 4% (inactive) | -5.61% (inactive) | 5.59% (inactive) | -0.06% (inactive) | 97.2% (inactive) | 0.08 (inactive) | 10% (inactive) | -0.8% (inactive)
COc1ccc2c(c1OC)C(=O)OC2C1c2c(cc3c(c2OC)OCO3)CCN1C (stereo not drawn) | 97.8% (inactive) | 100% (inactive) | 104% (inactive) | 91.4% (inactive) | 95.7% (inactive) | 60.2% | 230% (inactive) | 11% (inactive) | 92.5% (inactive) | 5% (inactive) | -9.24% (inactive) | -5.89% (inactive) | -1.48% (inactive) | 96.4% (inactive) | -0.29 (inactive) | -1% (inactive) | -2.69% (inactive)
Nc1ccc2cn[nH]c2c1 | 104% (inactive) | 97.7% (inactive) | 98.6% (inactive) | 101% (inactive) | 102% (inactive) | 60.8% | 109% (inactive) | -3.77% (inactive) | 109% (inactive) | -1% (inactive) | 2.17% (inactive) | 0.32% (inactive) | -2.55% (inactive) | 102% (inactive) | 0.265 (inactive) | 32% (inactive) | -16.3% (inactive)
CC(OC(=O)c1cc(=O)[nH]c2ccccc12)C(=O)c1ccccc1 (stereo not drawn) | 99.6% (inactive) | 101% (inactive) | 106% (inactive) | 107% (inactive) | 105% (inactive) | 58.9% | 174% (inactive) | -15.8% (inactive) | 96.4% (inactive) | -2% (inactive) | 1.78% (inactive) | -9.56% (inactive) | 0.61% (inactive) | 106% (inactive) | -0.61 (inactive) | 41% (inactive) | -4.57% (inactive)
CC(=O)C1=C(O)C(=O)N(Cc2cccnc2)C1c1ccc(C(C)C)cc1 (stereo not drawn) | 97.5% (inactive) | 109% (inactive) | 100% (inactive) | 113% (inactive) | 104% (inactive) | 59.9% | 152% (inactive) | -6.23% (inactive) | 84.1% (inactive) | -1% (inactive) | -27.3% (inactive) | 5.98% (inactive) | 2.79% (inactive) | 102% (inactive) | 0.08 (inactive) | 1% (inactive) | -5.97% (inactive)
O=C(c1ccco1)N(CCC(c1ccccc1)c1ccco1)Cc1ccco1 (stereo not drawn) | 103% (inactive) | 95.2% (inactive) | 106% (inactive) | 99.9% (inactive) | 104% (inactive) | 80% | 8050% (inactive) | -1.79% (inactive) | 104% (inactive) | 5% (inactive) | 6.76% (inactive) | 3.27% (inactive) | -0.61% (inactive) | 99.7% (inactive) | 0.15 (inactive) | -3% (inactive) | -13.6% (inactive)
Fc1ccc(-c2cc(-c3ccccc3)nc(-n3cccn3)n2)cc1 | 96.5% (inactive) | 106% (inactive) | 99.3% (inactive) | 97.2% (inactive) | 75.4% (inactive) | 57.7% | 11.1% (inactive) | 6.85% (inactive) | 92% (inactive) | 4% (inactive) | 8.42% (inactive) | 34.7% (inactive) | 0.43% (inactive) | 102% (inactive) | 0.3 (inactive) | 2% (inactive) | 20.9% (inactive)
O=C(CCSc1ccccc1)N1CCCC1 | 109% (inactive) | 109% (inactive) | 104% (inactive) | 104% (inactive) | 112% (inactive) | 67.6% | 193% (inactive) | 3.98% (inactive) | 109% (inactive) | 5% (inactive) | -4.18% (inactive) | 33.8% (inactive) | -0.71% (inactive) | 91.3% (inactive) | -0.15 (inactive) | 5% (inactive) | -0.36% (inactive)
NS(=O)(=O)c1cc2c(cc1Cl)NCNS2(=O)=O | 99.7% (inactive) | 102% (inactive) | 95.7% (inactive) | 132% (inactive) | 123% (inactive) | 62.4% | 245% (inactive) | -4.52% (inactive) | 89.4% (inactive) | -2% (inactive) | -19.4% (inactive) | -24.8% (inactive) | 0.56% (inactive) | 105% (inactive) | 0 (inactive) | 2% (inactive) | -11.9% (inactive)
Fc1ccc(C(c2ccc(F)cc2)N2CCN(C/C=C/c3ccccc3)CC2)cc1 | 94.6% (inactive) | 131% (inactive) | 104% (inactive) | 80.9% (inactive) | 97% (inactive) | 56.3% | 215% (inactive) | -1.3% (inactive) | 108% (inactive) | 4% (inactive) | 6.79% (inactive) | 2.83% (inactive) | -0.13% (inactive) | 110% (inactive) | -0.02 (inactive) | 1% (inactive) | 4.09% (inactive)
C[N+](C)(C)CCCC(=O)c1ccc2c(c1)OCO2 | 94.4% (inactive) | 111% (inactive) | 96.7% (inactive) | 107% (inactive) | 97.7% (inactive) | 59.8% | 135% (inactive) | -22.3% (inactive) | 104% (inactive) | 0% (inactive) | -0.41% (inactive) | -2.19% (inactive) | 0.48% (inactive) | 101% (inactive) | -0.03 (inactive) | 8% (inactive) | -12% (inactive)
